The source of these data is PubChem BioAssay (NCI).

Common to all, as to experiment: NCI-60 one-dose screen, 48 h (100 = growth as untreated, 0 = no growth, -100 = all killed)
Holding throughout (settings): 10 µM unless noted

Test [1] relates to SK-MEL-2 melanoma.
For test [2], the system named is EKVX NSCLC.
For test [3], the system named is SN12C renal.
The test system of test [4] is UO-31 renal.
Test [5] deals with TK-10 renal.
The subject of test [6] is ACHN renal.
Test [7] relates to CAKI-1 renal.
Test [8] deals with A498 renal.
Test [9] concerns MOLT-4 leukemia.
Test [10] relates to SR leukemia.
Test [11] concerns OVCAR-5 ovarian.
In test [12] the test system is OVCAR-4 ovarian.
For test [13], the system named is SK-OV-3 ovarian.
The test system of test [14] is OVCAR-3 ovarian.
For test [15], the system named is HS 578T breast.
The subject of test [16] is NCI/ADR-RES ovarian.
Test [17] concerns OVCAR-8 ovarian.
Test [18] deals with IGROV1 ovarian.
The subject of test [19] is RPMI-8226 leukemia.
For test [20], the system named is CCRF-CEM leukemia.

Each structure is given as a SMILES string. This is part of a sample that, as a whole, favours compounds with a hit. Of some 83,000 tested, about 20% had one in any assay.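 A percent growth of 40 corresponds to 60% growth inhibition; 0 means no net growth; -100 means all cells died. Active threshold: below 10.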 A number with no mark means an inactive call. The source made the active and inactive calls.

Consider `O=c1c2c3c(sc2nc(N/N=C/c2ccc(Br)cc2)n1Cc1ccccc1)CCCC3`, for which the growth in test [1] is 102%; in test [2], 74.1%; in test [3], 78.3%; in test [4], 62.3%; in test [5], 85.5%; in test [6], 87.1%. For the same molecule, the growth was 62% in [7]; 78.4% in test [8]; 40.8% in [9]; 33.5% in [10]; 78.3% in test [11]; 84.2% in test [12]. The growth in test [13] was 81.7%; in test [14], 76.8%; in test [15], 64.8%; in [16] it was 80%.
As for `O=C(O)CN1C(=O)CCC1=O`, the growth in test [1] is 118%; in test [2], 95.4%; in test [3], 102%; in [4] it was 102%; in test [5] it was 107%; in [6], 96%. Moreover, the growth in [7] is 102%; in test [8], 97.4%; in test [9], 114%; in test [10] it was 112%; in test [17], 99.4%; in test [11], 101%. For the same molecule, the growth in test [13] is 104%; in [18], 118%; in test [14], 115%; in test [15], 115%; in test [16], 112%.
`COC(=O)c1c2c(c[n+]([O-])c1C)C(=O)C=CC2=O`: the growth in [1] is 58.5%; in test [2], 101%; in [3], 59.7%; in [4], 46.5%; in test [5], 101%; in test [6], 14.2%. Besides, the growth in [7] was 62.1%; in [8], 106%; in test [9], -17.4% (active); in test [19] it was 57.6%; in test [17], 35.3%; in test [11], 118%. The growth was -13.2% (active) in [12]; 97% in [13]; 2.42% (active) in [18]; -66.3% (active) in [14]; 86.3% in test [15].
For `COc1ccc(-c2nc3c(N)c(CO)c(C)nc3o2)cc1`, the growth in test [1] was 105%; in test [2], 95.7%; in test [3], 106%; in test [4], 88.7%; in test [5], 85%; in [6], 112%. Moreover, the growth in test [7] is 97%; in test [8], -10.8% (active); in test [9], 96.3%; in test [10] it was 100%; in test [11], 85.1%; in test [12] it was 104%. In addition, the growth in [13] is 106%; in test [18], 86.9%; in [15] it was 105%.
Take `CCCCCS(=O)(=O)Nc1ccc(C(=O)O)cc1`: the growth in test [1] was 93%; in test [2], 100%; in [3], 101%; in test [4] it was 97.9%; in [5], 92.1%; in [6], 104%. In addition, the growth was 102% in [7]; 104% in test [8]; 95.7% in test [10]; 106% in test [17]; 111% in test [11]; 103% in [12]. Besides, the growth in test [13] is 99.2%; in test [18], 101%; in test [14], 110%; in [15] it was 110%; in test [16], 102%.
For the molecule `COc1cc(C2CC(=O)Nc3c2c(C)nn3-c2nc3ccccc3[nH]2)cc2c1OCC(=O)N2` (centres undefined), the growth is 79.3% in test [2]; 76.3% in [3]; 51.9% in test [4]; 87.3% in [5]; 70.4% in [6]; 95.1% in test [7]. Also, the growth is 21.4% in test [8]; 12.7% in [20]; -20.1% (active) in test [9]; 74.1% in test [19]; 34.9% in [17]; 101% in test [11]. The growth is 73.2% in [12]; 28.6% in test [13]; 60.4% in test [18]; 13.6% in [14]; 26.7% in [15]; 93.2% in test [16].
As for `O=C(COc1ccc(/C=C2\Oc3ccccc3C2=O)cc1)c1ccc(Cl)cc1`, the growth in [1] was 82.7%; in test [2] it was 98.8%; in [3] it was 103%; in test [4], 110%; in [5], 120%; in test [6] it was 104%. Besides, the growth in [7] was 81.8%; in test [8], 112%; in test [9], 87.9%; in test [10], 90.8%; in test [17], 105%; in test [11], 97.4%. The growth was 115% in [12]; 105% in test [13]; 96.6% in [14]; 112% in [15]; 110% in [16].
As for `C=C1C(=O)O[C@H]2[C@H]1CC/C(COC(=O)C(=O)c1c[nH]c3ccc(OC)cc13)=C\CC[C@@]1(C)O[C@@H]21`, the growth is -60.9% (active) in [1]; -4.43% (active) in test [2]; -48.5% (active) in test [3]; -96.3% (active) in test [4]; -56.7% (active) in [5]; -67.1% (active) in [6]. Also, the growth was -56.9% (active) in [7]; -98.7% (active) in test [8]; -28.2% (active) in test [9]; -2.97% (active) in [10]; -24.6% (active) in [17]; -30.6% (active) in test [11]. Also, the growth in [12] is -12% (active); in [13], 15.8%; in test [18] it was -73% (active); in [14], -74.6% (active); in test [15] it was 2.01% (active); in [16], 7.22% (active).
In the case of `NC(=N\N=C/c1cccc([N+](=O)[O-])c1)/C(N)=N\N=C/c1cccc([N+](=O)[O-])c1`, the growth is 75% in [1]; 79.5% in [2]; 86.8% in test [3]; 107% in [4]; 27.6% in test [5]; 94% in test [6]. The growth is 53.8% in test [7]; 61.5% in test [8]; 86% in [9]; 71.3% in test [10]; 57.8% in test [17]; 101% in test [11]. For the same molecule, the growth in [13] is 61.1%; in [18], 96.1%; in [14], 42.9%; in test [15], -11.6% (active); in test [16] it was 80.5%.
Regarding `c1ccc(Nc2nc(-c3ccccn3)cs2)nc1`, the growth in test [1] was 27.6%; in test [2], 30.7%; in test [3], 13.4%; in test [4] it was 0.382% (active); in test [5], 37%; in [6], 1.7% (active). In addition, the growth in test [7] was -13.3% (active); in [8] it was 28.3%; in [9], 14.2%; in test [19], 14.6%; in [17], 14.4%; in [11], 53%. Further, the growth was 29.5% in [13]; 9.37% (active) in test [18]; 39.7% in [14]; 42.9% in [15]; -0.82% (active) in [16].
Take `N#Cc1c(N2CCNCC2)nc2sc3cc(Cl)c(Cl)cc3n2c1=N`: the growth was 112% in [1]; 98.8% in test [2]; 93.2% in test [3]; 80.8% in test [4]; 141% in [5]; 102% in [6]. The growth in test [7] was 101%; in [8] it was 115%; in test [9], 70.4%; in [10] it was 116%; in test [17], 94.5%; in [11], 131%. Moreover, the growth was 85.5% in [12]; 84.7% in [13]; 107% in test [14]; 114% in test [15]; 106% in [16].
As for `Cc1ccc2[nH]c(=O)c3c(c2c1)OC(N)=C(C#N)C31c2cc(Br)ccc2-c2ccc(Br)cc21`, the growth was 77.1% in test [1]; 60.3% in test [2]; 82.7% in test [3]; 58.3% in test [4]; 84.2% in test [5]; 62.3% in test [6]. Moreover, the growth was 49.1% in [7]; 79.7% in [8]; 62.3% in test [9]; 72.2% in test [10]; 61.1% in test [11]; 21% in [12]. Moreover, the growth in test [13] is 91.8%; in [18], 40.1%; in test [14], 58.9%; in test [15] it was 70.8%; in [16], 82.3%.
Take `Cc1ccc(-c2cc(-c3ccccc3C)[nH]c(=O)c2C#N)s1`: the growth in test [2] is 96.9%; in [3], 91.8%; in [4], 71.7%; in test [5], 92.1%; in test [6], 90.7%; in test [7] it was 82.9%. Also, the growth in test [8] is 77.5%; in test [9], 93.3%; in test [10] it was 118%; in [19], 97.5%; in test [17] it was 95.5%; in test [11], 93.4%. Moreover, the growth in test [12] is 85.1%; in test [13], 111%; in [18] it was 80.4%; in test [14] it was 94.5%; in test [15], 82.8%; in test [16] it was 96.8%.
`O=C(CSc1nnc(-c2ccc(NC(=O)c3cccnc3)cc2)o1)N[C@@H](Cc1ccc(O)cc1)C(=O)O`: the growth in test [2] is 110%; in [3] it was 94.4%; in test [4] it was 85.1%; in test [5] it was 106%; in [6], 98.6%; in test [7], 92.4%. Also, the growth in test [8] was 117%; in [20] it was 96.6%; in test [9], 99.8%; in [17] it was 99.8%; in test [11], 106%; in [12], 120%. The growth in test [13] is 101%; in [18] it was 102%; in test [14], 120%; in test [15], 96.9%; in test [16], 104%.
As to `C=CCn1c(C)nc2cc(Nc3nc(N4CCCC4)nc4ccccc34)ccc21`, the growth in test [2] was 97.7%; in [3] it was 90.3%; in test [4], 68.1%; in test [5] it was 108%; in test [6], 103%; in [7], 84.9%. Besides, the growth in [8] is 71.4%; in test [9] it was 49.9%; in test [10], 5.75% (active); in test [19], 55%; in test [17], 84.1%; in [11], 123%. In addition, the growth in [12] was 91.3%; in test [13], 123%; in test [18] it was 95.4%; in test [14], 105%; in test [15] it was 86.8%; in [16], 83.3%.
For the molecule `N#Cc1c(N)nn(C(=O)c2ccc(NC(=O)c3ccccn3)cc2)c1-c1ccc(Cl)cc1`, the growth in test [2] was 49.2%; in test [3] it was 35%; in [4] it was 54.3%; in [5], 24.6%; in test [6] it was 12.9%; in [7] it was 26%. Also, the growth in test [8] is 51.1%; in test [9] it was 52.9%; in test [10], 50%; in test [19], 43.6%; in [17] it was 18.4%; in test [11] it was 62.7%. In addition, the growth in test [12] is -2.76% (active); in test [13], 67.2%; in test [18], 11.1%; in [14], 6.15% (active); in [15] it was 28.6%; in test [16], 28.5%.
